Assay results: PubChem BioAssay (NCI)
This is part of a sample that, as a whole, favours compounds with a hit. Of some 79,000 tested, about 15% had one in any assay. The source made the active and inactive calls. Rule as the data show it: active = growth inhibition above about 70%; inactive = the rest.

Experiments:
[1] = NCI Yeast Anticancer Drug Screen. Data for the rad52 strain (AID 147);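 also: 0% = growth of vehicle-treated control cultures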; conditions: S. cerevisiae rad52 mutant growth inhibition, hits give high values
Outline: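 Compounds are applied to a genetically defined yeast strain lacking normal DNA damage repair, and inhibition of growth is expressed relative to cultures given vehicle only.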

[2] = NCI Yeast Anticancer Drug Screen. Data for the wt1 strain (AID 149);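 also: 0% = growth of vehicle-treated wt1 cultures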; conditions: S. cerevisiae wt1 strain (SPY 50644) growth inhibition, hits give high values
Outline: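 Vehicle-normalised growth inhibition; strain wt1; compound exposure.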

[3] = NCI Yeast Anticancer Drug Screen. Data for the rad50EPP+ strain (AID 151);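 also: 0% = growth of vehicle-treated control cultures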; conditions: S. cerevisiae rad50 mutant strain, hits give high values
Outline: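 Compounds were applied to the rad50EPP+ yeast strain, which bears a defined DNA repair alteration, and growth inhibition was determined relative to vehicle-treated cultures.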

[4] = NCI Yeast Anticancer Drug Screen. Data for the rad50 strain (AID 155);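 also: 0% = growth of vehicle-only cultures of the same strain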; conditions: S. cerevisiae rad50 strain growth inhibition, hits give high values
Outline: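 A DNA repair-deficient yeast mutant serves as the test organism; compound-induced growth inhibition is calculated against vehicle-treated cells.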

[5] = NCI Yeast Anticancer Drug Screen. Data for the mec2-1 strain (AID 157); conditions: S. cerevisiae mec2-1 strain, hits give high values
Outline: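 Strain: mec2-1 (DNA repair/cell cycle alteration). Compound exposure, then growth measured; inhibition expressed relative to vehicle.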

[6] = NCI Yeast Anticancer Drug Screen. Data for the rad14 strain (AID 159);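 also: 0% = growth of vehicle-treated control cultures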; conditions: S. cerevisiae rad14 strain growth inhibition, hits give high values
Outline: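 Vehicle-treated cultures served as the baseline for growth inhibition of a DNA repair-mutant yeast strain exposed to each compound.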

[7] = NCI Yeast Anticancer Drug Screen. Data for the sgs1 mgt1 strain (AID 161);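 also: 0% = growth of cultures given vehicle only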; conditions: S. cerevisiae sgs1 mgt1 strain, hits give high values
Outline: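 Genetically altered yeast, compound exposure, growth inhibition relative to vehicle.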

[8] = NCI Yeast Anticancer Drug Screen. Data for the CLN2oe strain (AID 163);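 also: 0% = growth of vehicle-only control cultures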; conditions: S. cerevisiae CLN2oe strain, hits give high values
Outline: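 Growth of a genetically modified yeast strain is measured after compound exposure and compared with cultures given vehicle alone.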

[9] = NCI Yeast Anticancer Drug Screen. Data for the cln2 rad14 strain (AID 165);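 also: 0% = growth equal to vehicle treated cultures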; conditions: S. cerevisiae cln2 rad14 strain, hits give high values
Outline: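 Compounds are applied to the cln2 rad14 yeast strain, and growth is then compared with that of vehicle-treated cultures to give inhibition.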

[10] = NCI Yeast Anticancer Drug Screen. Data for the bub3 strain (AID 167); conditions: S. cerevisiae bub3 mutant strain, hits give high values
Outline: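 Inhibition values come from growth of compound-treated mutant yeast normalised to vehicle-treated controls.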

[11] = NCI Yeast Anticancer Drug Screen. Data for the wt2 strain (AID 169);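 also: 0% = growth of vehicle-treated yeast cultures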; conditions: S. cerevisiae wt2 strain growth inhibition, hits give high values
Outline: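 This strain belongs to a panel of yeast strains with defined genetic alterations in DNA damage repair or cell cycle control. Compounds are applied, and growth inhibition is measured against vehicle-treated cultures.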

[12] = NCI Yeast Anticancer Drug Screen. Data for the mlh1 strain (AID 171);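 also: 0% = growth of vehicle-treated control cultures of the same strain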; conditions: S. cerevisiae mlh1 strain growth inhibition, hits give high values
Outline: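 Growth of the mutant yeast strain after compound exposure, expressed as inhibition relative to vehicle-only controls.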

[13] = NCI Yeast Anticancer Drug Screen. Data for the sgs1 strain (AID 173);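 also: 0% = growth of vehicle-only control cultures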; conditions: S. cerevisiae sgs1 mutant, hits give high values
Outline: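 Growth of a yeast strain bearing a defined genetic alteration is measured after compound treatment. Inhibition is expressed relative to vehicle-only controls.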

[14] = NCI Yeast Anticancer Drug Screen. Data for the mlh1 rad18 strain (AID 175); conditions: S. cerevisiae mlh1 rad18 strain growth inhibition, hits give high values
Outline: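 Read-out is yeast growth inhibition, calculated against vehicle-only controls. The compound was applied to a strain engineered with DNA damage repair alterations.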

[15] = NCI Yeast Anticancer Drug Screen. Data for the rad18 strain (AID 177); conditions: S. cerevisiae rad18 mutant growth inhibition, hits give high values
Outline: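 Growth of the mutant yeast strain after compound exposure, normalised to vehicle-only cultures.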

[16] = at 5.0 µM (retest, dose inferred, filed as 0.5)
[17] = at 50.0 µM (retest, dose inferred, filed as 5.0)

Measured: growth inhibition

C[C@]12CCc3nonc3C1CC[C@@H]1C2CC[C@]2(C)C(=O)CCC12 (stereo partly specified)
active: [4]; at 100.0 µM 76% | [7]; [17] 73% | [7]; at 50.0 µM 81.5% | [10]; [17] 76% | [13]; at 100.0 µM 78%
inactive: [1]; at 1.2 µM 4% | [1]; at 3.7 µM 5% | [1]; at 11.0 µM 22% | [1]; at 33.0 µM 36% | [1]; at 100.0 µM 66% | [2]; at 1.2 µM 0% | [2]; at 3.7 µM -2% | [2]; at 11.0 µM -4% | [2]; at 33.0 µM 6% | [2]; at 100.0 µM 21% | [3]; at 1.2 µM 0% | [3]; at 3.7 µM 1% | [3]; at 11.0 µM 5% | [3]; at 33.0 µM 12% | [3]; at 100.0 µM 13% | [4]; at 1.2 µM 11% | [4]; at 3.7 µM 7% | [4]; [16] 51% | [4]; at 11.0 µM 28% | [4]; at 33.0 µM 62% | [4]; [17] 68% | [4]; at 50.0 µM 68% | [5]; at 1.2 µM -1% | [5]; at 3.7 µM -3% | [5]; [16] 26% | [5]; at 11.0 µM 10% | [5]; at 33.0 µM 15% | [5]; [17] 40% | [5]; at 50.0 µM 33.2% | [5]; at 100.0 µM 36% | [6]; at 1.2 µM 27% | [6]; at 3.7 µM 38% | [6]; at 11.0 µM 38% | [6]; at 33.0 µM 46% | [6]; at 100.0 µM 60% | [7]; [16] 46% | [8]; at 1.2 µM 17% | [8]; at 3.7 µM 25% | [8]; at 11.0 µM 28% | [8]; at 33.0 µM 41% | [8]; at 100.0 µM 51% | [9]; [16] 54% | [9]; [17] 57% | [9]; at 50.0 µM 44.1% | [10]; at 1.2 µM 1% | [10]; at 3.7 µM 6% | [10]; [16] 14% | [10]; at 11.0 µM 19% | [10]; at 33.0 µM 24% | [10]; at 50.0 µM 35.8% | [10]; at 100.0 µM 49% | [11]; at 1.2 µM 5% | [11]; at 3.7 µM 6% | [11]; at 11.0 µM 1% | [11]; at 33.0 µM 14% | [11]; at 100.0 µM 39% | [12]; at 1.2 µM -4% | [12]; at 3.7 µM -3% | [12]; at 11.0 µM -1% | [12]; at 33.0 µM 19% | [12]; at 100.0 µM 50% | [13]; at 1.2 µM 13% | [13]; at 3.7 µM 21% | [13]; at 11.0 µM 31% | [13]; at 33.0 µM 50% | [14]; [16] 46% | [14]; [17] 68% | [14]; at 50.0 µM 56.9% | [15]; at 1.2 µM 14% | [15]; at 3.7 µM 12% | [15]; at 11.0 µM 19% | [15]; at 33.0 µM 28% | [15]; at 100.0 µM 62%

COc1cc2ccccc2c2cc([N+](=O)[O-])oc12
active: [1]; at 1.2 µM 82% | [1]; at 3.7 µM 88% | [1]; at 11.0 µM 91% | [1]; at 33.0 µM 91% | [1]; at 100.0 µM 91% | [3]; at 1.2 µM 82% | [3]; at 3.7 µM 86% | [3]; at 11.0 µM 91% | [3]; at 33.0 µM 90% | [3]; at 100.0 µM 88% | [4]; at 1.2 µM 79% | [4]; at 3.7 µM 88% | [4]; [16] 75% | [4]; at 11.0 µM 92% | [4]; at 33.0 µM 91% | [4]; [17] 76% | [4]; at 50.0 µM 78.2% | [4]; at 100.0 µM 88% | [5]; at 100.0 µM 78% | [6]; at 1.2 µM 91% | [6]; at 3.7 µM 93% | [6]; at 11.0 µM 95% | [6]; at 33.0 µM 94% | [6]; at 100.0 µM 93% | [7]; [16] 73% | [7]; [17] 76% | [9]; [16] 91% | [9]; [17] 84% | [9]; at 50.0 µM 84.3% | [13]; at 1.2 µM 79% | [13]; at 3.7 µM 84% | [13]; at 11.0 µM 89% | [13]; at 33.0 µM 89% | [13]; at 100.0 µM 89% | [14]; [16] 89% | [14]; [17] 88% | [14]; at 50.0 µM 88.3% | [15]; at 1.2 µM 96% | [15]; at 3.7 µM 96% | [15]; at 11.0 µM 95% | [15]; at 33.0 µM 94% | [15]; at 100.0 µM 88%
inactive: [2]; at 1.2 µM 4% | [2]; at 3.7 µM 6% | [2]; at 11.0 µM 15% | [2]; at 33.0 µM 29% | [2]; at 100.0 µM 36% | [5]; at 1.2 µM 23% | [5]; at 3.7 µM 39% | [5]; [16] 45% | [5]; at 11.0 µM 55% | [5]; at 33.0 µM 65% | [5]; [17] 62% | [5]; at 50.0 µM 53% | [7]; at 50.0 µM 60.9% | [8]; at 1.2 µM -8% | [8]; at 3.7 µM -6% | [8]; at 11.0 µM 4% | [8]; at 33.0 µM 19% | [8]; at 100.0 µM 24% | [10]; at 1.2 µM -21% | [10]; at 3.7 µM -21% | [10]; [16] 2% | [10]; at 11.0 µM -1% | [10]; at 33.0 µM 5% | [10]; [17] 14% | [10]; at 50.0 µM 3.55% | [10]; at 100.0 µM 7% | [11]; at 1.2 µM 5% | [11]; at 3.7 µM 11% | [11]; at 11.0 µM 23% | [11]; at 33.0 µM 36% | [11]; at 100.0 µM 51%
